Only some compounds are listed: those with a hit (about 7.5% of all), similar ones and a draw of the others.
HCMV inh – qHTS Assay for inhibitors of the human cytomegalovirus (HCMV). HFF cells, HCMV-luciferase reporter, 72 h; hits give low values. activity change, negative = inhibition, % at 57.5 µM. hit rate 4.5% among 410,000. AID 1259415, 2018; in the data active means activity change below about -60%; inconclusive means no clear call, values can overlap the other calls; inactive means above about -39%
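Steps: HFFs plated, 16 h 37C; compounds added; HCMV-luciferase added to MOI 1 PFU/cell; 72 h 37C; OneGlo reagent, 5 min room temperature; luminescence read, normalized to controls.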
FMDV antiviral – High Throughput Screening for Foot and Mouth Disease Virus Antivirals; FMDV antiviral cell-based qHTS; Potency, µM (series often up to 57.9 µM), for the others: at the highest dose activity change, negative = inhibition, hits mostly inhibitors; hit rate 1.2% among 410,000; AID 1159524, 2015; calls by dose curve; tested in HEK293T cells; further: read-out not given here; potency means the concentration at half of the fitted maximal effect; nearly all actives have a fitted effect of over 45% in size
VACV mCherry inh – qHTS for Stage-Specific Inhibitors of Vaccinia Orthopoxvirus: mCherry Reporter Primary qHTS | Vaccinia virus mCherry reporter infection, fluorescence | hit rate 0.63% among 310,000 | Potency, µM (titrated, usually from 36.5 µM), for inactives: at the top dose activity change, negative = inhibition, actives largely listed as inhibitors; calls by dose curve; tested in A549 cells; further: potency means the concentration at half of the fitted maximal effect; nearly all actives have a fitted effect of over 35% in size
FBPA Giardia inh – qHTS Assay for Inhibitors of Fructose-1,6-bisphosphate Aldolase from Giardia Lamblia. A8B2U2. purified Giardia FBPA. Potency, µM (top dose mostly 59.6 µM), for inactives: at the top dose activity, negative = inhibition, usual class: inhibitors. hit rate 0.71% among 290,000; further: potency means the concentration at half of the fitted maximal effect; nearly all actives have a fitted effect of over 55% in size
Target sequence (A8B2U2 whole entry, looked up): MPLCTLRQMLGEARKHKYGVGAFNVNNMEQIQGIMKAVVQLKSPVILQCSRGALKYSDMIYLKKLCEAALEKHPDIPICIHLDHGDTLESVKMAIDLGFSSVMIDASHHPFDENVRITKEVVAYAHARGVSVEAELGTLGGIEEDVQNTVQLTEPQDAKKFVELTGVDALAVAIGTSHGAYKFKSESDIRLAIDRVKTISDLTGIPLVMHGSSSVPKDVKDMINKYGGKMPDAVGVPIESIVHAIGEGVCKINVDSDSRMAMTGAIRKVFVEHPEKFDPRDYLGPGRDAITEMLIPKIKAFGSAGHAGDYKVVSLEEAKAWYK
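Giardia FBPA (40 nM reagent) was preincubated 10 min at RT with compound (up to 57.5 uM final), then substrate plus GAPDH/TPI/NAD/arsenate coupling system with diaphorase/resazurin was added; resorufin fluorescence (525/598 nm) was read after 20 min.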
VACV Venus inh – qHTS for Stage-Specific Inhibitors of Vaccinia Orthopoxvirus: Venus Reporter Primary qHTS; Vaccinia virus Venus reporter expression, fluorescence; Potency, µM (titrated, usually from 36.5 µM), inactives show at the highest dose activity change, negative = inhibition, hits mostly inhibitors; hit rate 0.46% among 330,000; calls by dose curve; tested in A549 cells; further: potency means the concentration at half of the fitted maximal effect; nearly all actives have a fitted effect of over 30% in size
HCV inh – qHTS Assay for Inhibitors of Hepatitis C Virus (HCV) | Huh7.5.1 HCVcc-Cre infection, luciferase reporter, 44 h | Potency, µM (series often up to 41.8 µM), inactives show at the highest dose activity change, negative = inhibition, most hits filed as inhibitors | hit rate 3.4% among 340,000; further: potency means the concentration at half of the fitted maximal effect
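Reporter virus HCVcc-Cre (~0.5 moi) infects cells exposed to compound; seeding density 1,000 cells/well with 4 h settling beforehand. Luminescence, 15 sec read, taken 44 h post-infection following a 15 min RT substrate incubation.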
* marks the source's active call; other numbers are inactive results; i = inactive; ? = inconclusive; . = not tested or not shown; ! = a repeat was not active; [ ] = dose if it differs, or a comment. Unless noted, the call rests on the fitted dose curve; in most records, active means well fitted curve in the direction sought with a large enough effect; inconclusive means small, poorly fitted or top-dose-only effect, or another doubt; inactive means no such curve, though single readings can be large; an effect the other way counts as inactive or inconclusive. On the % scale 0 is the no-effect control and ±100 the full control effect.

SMILES	HCMV inh	FMDV antiviral	VACV mCherry inh	FBPA Giardia inh	VACV Venus inh	HCV inh
CCC1CCCCN1c1nc2c(C=O)c(C)nn2c2ccccc12 (stereo not given)	-64.3*	-23.4%	i	9.8%	-19.1%	10µM*
CCCOc1ccc(/C=N/NC(=O)c2ccc3c(c2)OCO3)c(OCCC)c1	19.5	-17.0%	i	-4.4%	-17.1%	-28.5%
Cc1nnc(SCC(=O)Nc2nc(-c3ccc(F)cc3)cs2)[nH]c1=O	-13.9	19.7%	12.6µM*	19.1%	?	-28.9%
O=C(CC(=O)c1ccccc1O)c1ccc(F)cc1	23.5	28.0%	.	-27.9%	.	31.6µM*
COc1ccc(C)cc1-n1nnnc1SCn1nnc2ccccc2c1=O	-80.0*	-16.0%	.	4.2%	.	?
CCOc1ccc(S(=O)(=O)N2CCCC(C(=O)NCc3ccncc3)C2)cc1C (stereo not given)	-76.0*	-12.4%	i	-10.4%	?	?
COc1cc(/C=N/Nc2ccc(S(N)(=O)=O)cc2)cc(OC)c1OC	4.1	28.2µM*	?	0.3%	-23.9%	10µM*
Cc1cc(C)c(OCCCCN(C)Cc2ccccc2)c(C)c1	-60.7*	-24.2%	.	?	.	-26.3%
O=C(CCN1C(=O)/C(=C/c2ccccc2)SC1=S)Nc1ccccn1	-11.8	-16.2%	.	12.6%	.	-7.4%
CCOC(=O)c1cc(CC)sc1NC(=O)CC1Sc2ccc(C(F)(F)F)cc2NC1=O (stereo not given)	-8.0	-18.5%	-22.6%	1.2%	-15.2%	23.4%
CCOC(=O)C1=CN(Cc2cccc(F)c2)S(=O)(=O)N(C)C1c1ccc2ccccc2c1 (stereo not given)	-26.1	2.4%	?	.	-10.2%	11.2µM*
Cn1c(=O)oc2cc(S(=O)(=O)NCCC(=O)N3CCc4ccccc4C3)ccc21	31.6	-20.8%	.	-9.7%	.	9.1%
CCC(=O)Nc1cccc(C(=O)/C=C/c2ccc(F)cc2)c1	-99.1*	-24.9%	.	-7.2%	.	10µM*
Cc1ccc(S(=O)(=O)c2nc(S(=O)(=O)c3ccc(C)cc3)c(NCCCOC(C)C)s2)cc1	-6.0	7.2%	-10.0%	.	-10.5%	.
Cc1ccc(-c2csc3ncnc(Sc4nnnn4C4CC4)c23)cc1	.	.	-24.1%	.	-28.2%	.
COc1cccc(C2=NC(C)(CC(=O)NCc3cccc(O)c3)ON2C)c1 (stereo not given)	0.9	.	.	.	.	.
Cc1ccccc1OCC(=O)Nc1ccccc1C(=O)OCc1cc(=O)n2c(C)csc2n1	-75.4*	?	-17.5%	.	-26.0%	.
Cc1ccnc2ccc(F)cc12	.	.	-9.0%	.	-9.2%	.
Cc1ccc(C(=O)Nc2cc3ccccc3oc2=O)cc1	-66.9*	2µM*	-4.3%	-0.1%	-23.7%	-15.6%
COc1cccc2c1C1COC3C4CC(C(=O)O)C(C(C2)N13)N4C (stereo not given)	-96.0*	-13.9%	i	.	-10.2%	?
C=CC[C@@H](CC(=O)N(CCO)Cc1ccccc1)C(=O)N[C@@H](COC(=O)[C@@H](CC=C)Cc1ccc(F)cc1)Cc1c[nH]c2ccccc12	51.4	0.0%	?	.	10µM*	?
CC1=CN(S(=O)(=O)c2ccc(C)cc2)C[C@@H]2[C@H]3CC[C@H](C3)[C@H]12	-37.0	4.1%	i	.	-10.1%	4.5%
COc1cccc(C(O)C2OC(=O)c3ccccc32)c1OC (stereo not given)	9.6	-23.3%	i	.	-15.0%	12.9%
O=C(Nc1cccc(-c2csc(Nc3ccc(Cl)cc3)n2)c1)c1ccccc1	-22.4	-7.3%	?	2.5%	?	?
Cc1nnc(N/N=C/c2ccccc2F)n1N	1.4	7.4%	.	?	.	12.9%
SMILES	HCMV inh	FMDV antiviral	VACV mCherry inh	FBPA Giardia inh	VACV Venus inh	HCV inh
COc1ccc(S(=O)(=O)Nc2cc(Sc3ncn[nH]3)c(O)c3ccccc23)cc1	-77.6*	.	.	0.561µM*	.	31.6µM*
CC(=O)N1CCC2(CCCN(C(c3ccccc3)c3ccccc3)C2)CC1	.	-24.3%	.	-4.7%	.	.
CN(C)CCNC(=O)C1CCN(Cc2cc3ccccc3n2Cc2ccccc2)CC1	-101.4*	.	-8.7%	.	-10.3%	.
COc1ccc(OC)c(CN2CCOc3ccc(C(O)c4cccnc4)cc3C2)c1 (stereo not given)	.	-4.2%	-22.5%	.	-13.3%	.
CNc1ccc(Br)cc(C(=O)/C=C/c2cccc(OC)c2)c1=O	-85.0*	?	.	?	.	11.2µM*
COc1cc(C(=O)NNC(=O)COc2cccc(F)c2)ccc1OCC(=O)N1CCOCC1	-69.6*	-23.4%	.	.	.	-6.3%
O=C(C1CCN(c2ncnc3c2nc2n3CCCCC2)CC1)N1CCN(c2cccc(Cl)c2)CC1	-91.1*	22.4µM*	-8.3%	-7.3%	-18.0%	?
CCOc1ncccc1C(=O)Nc1cc(C(F)(F)F)ccc1N1CCOCC1	-67.2*	-17.4%	.	.	.	-26.6%
O=C(COc1ccccc1)Nc1nc(-c2ccncc2)cs1	-13.2	28.2µM*	i	.	-20.8%	-8.7%
COc1ccc(CCN2CCCn3c2nc2c3c(=O)n(CC(C)C)c(=O)n2C)cc1OC	-30.0	?	.	12.9%	.	10µM*
O=[N+]([O-])c1cc(S(=O)(=O)N2CCCC2)ccc1NCCc1ccccc1	-29.1	-22.7%	i	-1.4%	-4.1%	14.8%
CS(=O)(=O)NCCNc1ncc(C(F)(F)F)cc1Cl	?	0.3%	-21.7%	3.4%	-13.7%	-12.7%
CCOc1ccc(-c2cc(C(=O)N3CCN(c4ccccn4)CC3)c3ccccc3n2)cc1	37.5	56.9%	?	-6.5%	?	7.08µM*!
CCOc1ccc(NC(=O)CN(C)C(=O)C2CC(=O)N(Cc3ccco3)C2)cc1OCC (stereo not given)	0.0	-10.4%	.	.	.	19.8%
C=CCn1c(SCC(=O)c2ccc(CNC(C)=O)o2)nc2ccccc2c1=O	-14.3	-25.4%	.	-15.4%	1.26µM*	-10.1%
O=C(NCc1ccccc1)C(Nc1ccccc1)c1ccccc1F (stereo not given)	-8.2	.	.	.	.	.
CCc1ccc(S(=O)(=O)c2cn(CC(=O)Nc3ccc(C)cc3)c3ccccc3c2=O)cc1	13.3	-2.2%	-2.2%	.	-8.2%	.
CCN(CC(=O)NCc1ccc(Cl)cc1)C(=O)C(C)Sc1ccccc1 (stereo not given)	29.3	-13.5%	-14.8%	1.4%	-25.5%	15.8%
CSc1ccc(CNC(=O)Cc2ccc(NC(=O)C3=C(C)OCCS3)cc2)cc1	-4.2	51.7%	.	0.7%	.	?

From PubChem BioAssay
